The sample as a whole holds a higher share of hits than the screen did.
Mito fusion act: mitochondrial division inhibition or fusion activation; Potency, µM (titrated, usually from 46.1 µM), actives largely listed as activators; S. cerevisiae fusion-defective mutant growth rescue, CellTiterGlo 48 h; 320,000 compounds, 0.23% hits; note: nearly all actives have a fitted effect of over 45% in size
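Growth-rescue viability read-out: after 48 h at the non-permissive 37C in glycerol/ethanol YPEG, yeast mitochondrial fusion mutants are measured by CellTiterGlo luminescence; compounds (23 nl pinned per well) restoring growth score as division inhibitors or fusion activators.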
S-ASM inh: human S-ASM enzyme inhibition. placental ASM, HMU-PC fluorogenic substrate, 60 min. Potency, µM (titrated, usually from 57.5 µM), actives largely listed as inhibitors. 340,000 compounds, 0.006% hits
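HMU-PC0 cleavage (9 uM final) by human placental ASM, 60 min at 37 °C following 10 min compound exposure at RT; stopped at pH 10, fluorescence Ex 386/Em 447 nm.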
LDHA inh: LDHA (human) enzyme inhibition; AID 1347041; activity change, % (values are at about 110 or 230 µM); purified LDHA, NADH/diaphorase-resazurin fluorescence; active compounds read low; 480,000 compounds, 0.15% hits; in the data active = activity change below about -30%; inconclusive = mostly about -25% to -30%
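Human LDH5 at 2 nM final in Tris HCl pH 7.4 with 0.06 mM NADH and 0.2 mM pyruvate, reacted 5 minutes at room temperature. Remaining NADH coupled via diaphorase/resazurin; resorufin fluorescence read at 0 and 20 minutes, normalized to enzyme-free and DMSO wells.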
IDH1 R132H inh: human IDH1 R132H inhibition; 390,000 compounds, 0.093% hits; O75874; Potency, µM (series often up to 76.6 µM), hits mostly inhibitors; IDH1-R132H enzyme, NADPH consumption, diaphorase/resazurin fluorescence; AID 602179; note: nearly all actives have a fitted effect of over 65% in size
Target sequence (O75874 whole entry R132H, stated change not applied): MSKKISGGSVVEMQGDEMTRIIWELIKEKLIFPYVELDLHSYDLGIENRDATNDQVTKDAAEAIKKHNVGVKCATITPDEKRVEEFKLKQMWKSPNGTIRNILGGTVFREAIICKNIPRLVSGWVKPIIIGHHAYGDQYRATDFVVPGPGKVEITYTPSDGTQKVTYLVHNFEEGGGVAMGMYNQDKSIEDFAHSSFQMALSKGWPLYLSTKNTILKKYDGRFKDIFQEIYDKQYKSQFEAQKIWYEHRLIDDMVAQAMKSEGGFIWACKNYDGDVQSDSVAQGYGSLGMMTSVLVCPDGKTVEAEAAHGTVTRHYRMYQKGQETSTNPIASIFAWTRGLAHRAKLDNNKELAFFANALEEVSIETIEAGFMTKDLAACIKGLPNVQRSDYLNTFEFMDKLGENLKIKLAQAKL
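IDH1-R132H (0.5 ug/mL) preincubated 30 min with compound, then NADPH (0.016 mM) and alpha-KG (2 mM) added; 80 min at RT, pH 7.5. Remaining NADPH coupled via diaphorase/resazurin to fluorescence (540/590 nm); concentration-response curves normalized to no-enzyme control.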
RGS4 inh: inhibitors of human regulator of G protein signaling 4; P49798; Transcreener GDP fluorescence polarization, RGS4-accelerated GTP hydrolysis; Potency, µM (top dose mostly 114 µM), hits mostly inhibitors; 390,000 compounds, 0.039% hits; note: nearly all actives have a fitted effect of over 75% in size
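MLSMR compounds (23 nl, pin-transferred) preincubated 10 min at room temperature with a 500nM (2x) first reagent, then RGS4 at 900nM (2x) plus Transcreener GDP mix added; fluorescence polarization (620/688 nm) read before and after 90 min at 30 °C.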
ClpP mod: qHTS Assay for Activators of ClpP; ATP-dependent Clp protease proteolytic subunit (Bacillus subtilis (strain 168)), P80244; purified B. subtilis ClpP, FRET peptide cleavage, 20 min; Potency, µM (top dose mostly 57.5 µM); 340,000 compounds, 1.9% hits; AID 651965, 2013; active = well fitted falling curve with a large enough effect; inconclusive = small, poorly fitted or top-dose-only effect; inactive = no such curve, though single readings can be large or run the other way; note: the source files actives as falling curves though it sought activators and does not explain the sign; nearly all actives have a fitted effect of over 65% in size
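Buffer: 100 mM Tris/HCl pH8, 100 mM KCl, 0.05% low protease BSA, 2.5% glycerol, 0.01% Tween-20. ClpP 10 microg/mL final; 20 min RT; delta FRET normalized to ADEP and DMSO controls.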
Resorufin autofl: autofluorescence interference, mutant IDH1 hit counter-screen | shares compounds with IDH1 R132H inh | Resorufin detection reagent fluorescence interference, cell-free | inhibition of signal, % at 51.2 µM | 750 tested, under 10 active | AID 623980
WT IDH1 inh: wild-type IDH1 (human) inhibition counterscreen; shares compounds with IDH1 R132H inh; AID 623995; 750 compounds, 9% hits; WT IDH1 enzyme, NADPH diaphorase/resazurin fluorescence; Potency, µM (top dose mostly 115 µM), most hits filed as inhibitors; note: nearly all actives have a fitted effect of over 55% in size
Target sequence (O75874 whole entry, looked up): as the sequence (O75874 whole entry R132H, stated change not applied) above, with H132R counted along it
mIDH1 confirm: mutant IDH1 (human) inhibition, confirmed; Potency, µM (doses to about 76.6 µM), usual class: inhibitors; IDH1 R132H enzyme, NADPH diaphorase/resazurin fluorescence; AID 624002; 750 compounds, 83% hits; shares compounds with IDH1 R132H inh; note: nearly all actives have a fitted effect of over 50% in size
A number is an active result; . = inactive; ? = inconclusive; / = no result shown; [ ] = another dose, or the depositor's remark. Unless noted, calls come from the whole dose curve; as a rule, active = well fitted curve in the direction sought with a large enough effect; inconclusive = small, poorly fitted or top-dose-only effect, or another doubt; inactive = no such curve, though single readings can be large; an effect the other way counts as inactive or inconclusive.

SMILES | Mito fusion act | S-ASM inh | LDHA inh | IDH1 R132H inh | RGS4 inh | ClpP mod | Resorufin autofl | WT IDH1 inh | mIDH1 confirm
CN(C1=C(N2CCCCC2)C(=O)c2ccccc2C1=O)c1ccccc1 | . | . | . | ? | . | . | . | . | ?
C/C(=N\NC(=O)c1cccs1)c1ccc(-c2ccccc2)cc1 | / | / | . | / | / | / | / | / | /
CC(C)CNC(=O)COC(=O)c1ccc(Cl)c(S(N)(=O)=O)c1 | . | . | . | . | . | . | / | / | /
O=C(Cn1c2ccccc2c2nc3n(c(=O)c21)CCS3)Nc1ccccc1C(F)(F)F | . | . | . | . | . | / | / | / | /
CCN(C(=O)c1cc2c(=O)[nH]c3ccc(C)cc3c2s1)c1cccc(C)c1 | . | . | . | 21µM | . | / | . | . | 22µM
COc1ccc(-c2n[nH]c3c2C(c2ccc(Cl)cc2Cl)NC3=O)cc1 (stereo not drawn) | / | / | . | ? | . | . | . | . | 40µM
CC(=O)Nc1cccc(-c2cn3ccc(C)cc3n2)c1 | . | . | . | . | . | . | / | / | /
Cc1ccc2nc(-c3ccc(NC(=O)CCN4C(=O)c5ccccc5C4=O)cc3)sc2c1 | . | . | . | . | . | . | / | / | /
CCOc1ccc(Nc2nc3c(S(=O)(=O)c4ccc(CC)cc4)nnn3c3ccsc23)cc1 | / | / | . | / | / | / | / | / | /
CSc1nc2n(n1)C(c1ccc(O)cc1)C1=C(CC(C)(C)CC1=O)N2 (stereo not drawn) | / | / | . | / | / | / | / | / | /
Cc1ccc(Nc2cc(C)c(C#N)c3nc4ccccc4n23)c(C)c1 | / | / | . | 39.8µM | . | . | . | . | 14.1µM
CCc1nc(N2CCN(C(=O)CCl)CC2)c2c3c(sc2n1)CC(C)CC3 (stereo not drawn) | . | . | . | ? | . | / | . | 50µM | 10µM
CCC(=O)Nc1nc2c(OC)cc(NS(=O)(=O)c3cc(F)ccc3F)cc2s1 | / | / | . | / | / | / | / | / | /
Cn1c(=O)n(CCC(=O)NCc2nnc3n2CCCCC3)c2ccccc21 | / | / | . | / | / | / | / | / | /
C/C(=N\NC(N)=S)c1cc(-c2ccccc2)c(-c2ccccc2)s1 | . | . | . | ? | . | / | . | . | ?
CCCCCCCCOc1ccc(C(CC(=O)c2ccccc2)CC(=O)c2ccccc2)cc1 | / | / | . | / | / | / | / | / | /
COc1cccc(-c2nc(SCC(=O)NC3CCCC3)c(-c3ccc(C)cc3)[nH]2)c1 | / | / | . | . | . | ? | / | / | /
COc1ccc(NC(=O)c2ccccc2NC(=O)C2CCCCC2C(=O)O)cc1 (stereo not drawn) | / | . | . | . | . | . | / | / | /
N#CC1=C(N)NC(SCC(=O)Nc2ccc(Br)cc2)=C(C#N)C12CCCCC2 | . | ? | . | ? | . | . | . | . | 22.4µM
O=[N+]([O-])c1cccc(-c2nc(-c3cccs3)c(-c3cccs3)[nH]2)c1 | . | . | . | . | .[11.4 µM] | . | / | / | /
CCn1c(=O)c2cc(C(=O)N(C)c3cc(C)ccc3C)sc2c2ccccc21 | / | / | . | ? | . | . | . | . | 20µM
c1cc(-c2sc(-c3ccncc3)c(-c3ccncc3)c2-c2ccncc2)ccn1 | . | . | . | ? | . | / | . | ? | 28.2µM
Cc1ccc2[nH]c(=O)c(CN(C)C(=O)c3ccc(C(C)(C)C)cc3)cc2c1 | / | / | . | / | / | / | / | / | /
CCOC(=O)CSc1nnc(-c2ccccc2NC(=O)c2ccccc2)o1 | . | . | . | . | . | . | / | / | /
Cc1ccc(C)c(S(=O)(=O)c2nnn3c2nc(Nc2ccc(F)c(Cl)c2)c2sccc23)c1 | / | / | . | ? | . | ? | . | . | ?

Screens: PubChem, National Center for Advancing Translational Sciences (NCATS)
